Test results taken from publication PMC8384837, “Expanding the binding specificity for RNA recognition by a PUF domain”.

Assays:
Assay in all cases: yeast three-hybrid, YBZ-1, SC-Leu-His + 0.5 mM 3-AT, 4 days
Settings in all cases: tags: N-Gal4 AD-HA kept; label: inside an RPR1-promoter hybrid RNA with tandem MS2 sites; ssRNA
PUM1 PUF domain R5-RFF = PUM1 PUF domain R5-RFF (Homo sapiens, UniProt Q14671 828-1176, C1007R;R1008F;Q1011F)
Summary of the method: (§1)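 Repeat regions from input (SC-Leu) and selection (SC-Leu-His + 0.5 mM 3-AT) plates were PCR-amplified and Illumina-sequenced after four days of growth. The cells were strain YBZ-1 with a LexA–MS2 coat fusion and a HIS3 reporter, co-expressing Pumilio-1 PUF domain libraries and matching RNA elements from a centromeric plasmid. The interaction score is the log change in variant frequency from input to selection, taken in log2 with a pseudocount of 1 for absent variants.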

PUM1 PUF domain R6-TWR = target: T1, PUM1 PUF domain R6-TWR (Homo sapiens, UniProt Q14671 828-1176, N1043T;Y1044W;Q1047R)
T1 sequence: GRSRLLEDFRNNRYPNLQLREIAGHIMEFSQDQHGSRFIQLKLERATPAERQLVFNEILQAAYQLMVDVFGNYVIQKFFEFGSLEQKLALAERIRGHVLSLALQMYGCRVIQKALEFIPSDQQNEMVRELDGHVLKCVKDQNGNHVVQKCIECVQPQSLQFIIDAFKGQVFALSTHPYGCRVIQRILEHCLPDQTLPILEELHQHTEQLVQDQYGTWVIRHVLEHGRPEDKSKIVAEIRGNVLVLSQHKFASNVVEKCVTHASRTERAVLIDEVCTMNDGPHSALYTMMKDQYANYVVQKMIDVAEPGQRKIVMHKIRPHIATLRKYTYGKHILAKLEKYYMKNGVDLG
Summary of the method: as §1

PUM1 PUF domain R5-QLV = PUM1 PUF domain R5-QLV (Homo sapiens, UniProt Q14671 828-1176, C1007Q;R1008L;Q1011V)
Summary of the method: as §1

PUM1 PUF domain R7-RFW = PUM1 PUF domain R7-RFW (Homo sapiens, UniProt Q14671 828-1176, S1079R;N1080F;E1083W)
Summary of the method: as §1

PUM1 PUF domain R7-RGR = PUM1 PUF domain R7-RGR (Homo sapiens, UniProt Q14671 828-1176, S1079R;N1080G;E1083R)
Summary of the method: as §1

GGCUAGAACUAGUGGAUCCCCCGGCGCCCGGCGGCUCGAGCCCGGGUAAGUGUCAAUAGUCUGCAUGCCGCCGGGCGCCAUGCCUGCAGGUCGACUCUAGAAAACAUG
binding signal (PUM1 PUF domain R5-RFF): 2.99 log2 enrichment (interaction score)

GGCUAGAACUAGUGGAUCCCCCGGCGCCCGGCGGCUCGAGCCCGGGUAAGUGUAAAUAGUCUGCAUGCCGCCGGGCGCCAUGCCUGCAGGUCGACUCUAGAAAACAUG
binding signal (PUM1 PUF domain R5-RFF): 1.95 log2 enrichment (interaction score) | binding signal (PUM1 PUF domain R6-TWR): 7.84 log2 enrichment (interaction score)

GGCUAGAACUAGUGGAUCCCCCGGCGCCCGGCGGCUCGAGCCCGGGUAAGUGUGAAUAGUCUGCAUGCCGCCGGGCGCCAUGCCUGCAGGUCGACUCUAGAAAACAUG
binding signal (PUM1 PUF domain R5-QLV): 2.52 log2 enrichment (interaction score)

GGCUAGAACUAGUGGAUCCCCCGGCGCCCGGCGGCUCGAGCCCGGGUAAGUCUAAAUAGUCUGCAUGCCGCCGGGCGCCAUGCCUGCAGGUCGACUCUAGAAAACAUG
binding signal (PUM1 PUF domain R7-RFW): 5.36 log2 enrichment (interaction score) | binding signal (PUM1 PUF domain R7-RGR): 5.01 log2 enrichment (interaction score)

GGCUAGAACUAGUGGAUCCCCCGGCGCCCGGCGGCUCGAGCCCGGGUAAGUAUAAAUAGUCUGCAUGCCGCCGGGCGCCAUGCCUGCAGGUCGACUCUAGAAAACAUG
binding signal (PUM1 PUF domain R7-RFW): 2.69 log2 enrichment (interaction score)

GGCUAGAACUAGUGGAUCCCCCGGCGCCCGGCGGCUCGAGCCCGGGUAAGUGCAAAUAGUCUGCAUGCCGCCGGGCGCCAUGCCUGCAGGUCGACUCUAGAAAACAUG
binding signal (PUM1 PUF domain R6-TWR): 5.67 log2 enrichment (interaction score)

GGCUAGAACUAGUGGAUCCCCCGGCGCCCGGCGGCUCGAGCCCGGGUAAGUUUAAAUAGUCUGCAUGCCGCCGGGCGCCAUGCCUGCAGGUCGACUCUAGAAAACAUG
binding signal (PUM1 PUF domain R7-RGR): 6.1 log2 enrichment (interaction score)
